This is a sample that favours compounds with a hit; in the whole collection about 8% have one here.
ELG1 DNA repair: inhibitors of ELG1-dependent DNA repair in HEK293T cells | HEK293T ELG1-luciferase reporter, luminescence, 16 h; DNA damage induced by 5-fluorouridine | AID 504467 | Potency, µM (highest dose often 46.1 µM), for the others: at the highest dose activity change, negative = inhibition, most hits filed as inhibitors | 330,000 tested, 2.3% active; further: potency means the concentration at half of the fitted maximal effect; nearly all actives have a fitted effect of over 55% in size
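DMSO vehicle served as the neutral condition. Each well held 2,000 cells given 5-fluorouridine plus compound; after 16 hr at 37 °C/5% CO2, ONE-Glo was added and luciferase measured 30 min later.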
RORg inh: ROR gamma (mouse) transcription inhibition; P51450; Drosophila S2 Gal4-RORgamma UAS-luciferase reporter, 20 h; Potency, µM (top dose mostly 53.6 µM), for the others: top-dose activity change, negative = inhibition, hits mostly inhibitors; 310,000 tested, 5.4% active; further: potency means the concentration at half of the fitted maximal effect; nearly all actives have a fitted effect of over 60% in size
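Stable Schneider cell line, Gal4 DNA-binding domain fused to ROR gamma, UAS-luciferase. Cmpd 1 hr RT → CuSO4 700 uM final → 20 hr RT → luciferase reagent 10 min → luminescence.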
Gal4-VP16 FLuc: Gal4-VP16 reporter inhibition counter-screen; 310,000 tested, 3.5% active; Drosophila S2 Gal4-VP16 UAS-luciferase, luminescence, 20 h; Potency, µM (top dose mostly 53.6 µM), inactives show at the highest dose activity, negative = inhibition, hits mostly inhibitors;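 further: Gal4-VP16 expression switched on by copper sulfate through the metallothionein promoter; potency means the concentration at half of the fitted maximal effect; nearly all actives have a fitted effect of over 50% in size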
Coupling enz: inhibits coupling enzyme system, counter-screen for aldolase hits; coupling enzyme system counterscreen, AmpLite Red fluorescence; activity change, negative = inhibition, % at 58.2 µM, hits read low; 290,000 tested, 0.67% active; in the data active means activity change below about -30%
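Final compound at 57.5 uM, incubated 10 min at RT with coupling enzyme reagent (glyceraldehyde-3-phosphate), then 20 min with substrate and AmpLite Red detection. Fluorescence read at 525/598 nm; tests interference with the coupling assay, not aldolase inhibition.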
TSHR antagonist: human thyrotropin receptor antagonism; 330,000 tested, 0.2% active; P16473; activity change, negative = inhibition, % at 11.5 µM; TSHR-expressing cells, TSH-stimulated cAMP HTRF, 2 h; hits give low values;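 active means activity change below a set negative limit, meaning inhibition stronger than a set level, cut at about -70% in these data; inconclusive means activity change between two set negative limits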
Target sequence (P16473 whole entry, looked up): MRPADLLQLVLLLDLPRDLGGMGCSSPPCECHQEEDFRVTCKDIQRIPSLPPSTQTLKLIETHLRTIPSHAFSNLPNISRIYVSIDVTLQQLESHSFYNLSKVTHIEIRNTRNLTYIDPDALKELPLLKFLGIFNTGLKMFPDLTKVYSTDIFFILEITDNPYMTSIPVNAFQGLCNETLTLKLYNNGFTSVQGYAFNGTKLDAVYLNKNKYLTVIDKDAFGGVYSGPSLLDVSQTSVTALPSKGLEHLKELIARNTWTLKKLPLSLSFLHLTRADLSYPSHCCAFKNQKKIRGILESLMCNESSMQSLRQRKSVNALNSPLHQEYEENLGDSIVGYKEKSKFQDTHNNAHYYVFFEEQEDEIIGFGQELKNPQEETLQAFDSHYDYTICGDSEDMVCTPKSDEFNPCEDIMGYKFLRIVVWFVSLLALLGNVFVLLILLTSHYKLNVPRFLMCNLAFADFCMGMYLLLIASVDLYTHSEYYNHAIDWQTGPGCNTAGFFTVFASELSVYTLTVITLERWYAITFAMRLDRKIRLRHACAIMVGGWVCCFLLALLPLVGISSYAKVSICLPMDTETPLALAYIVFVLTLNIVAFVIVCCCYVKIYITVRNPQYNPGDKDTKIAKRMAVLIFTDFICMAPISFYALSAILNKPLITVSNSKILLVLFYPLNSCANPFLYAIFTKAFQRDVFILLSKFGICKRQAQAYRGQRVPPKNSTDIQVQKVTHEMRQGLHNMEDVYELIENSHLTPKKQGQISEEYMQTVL
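Inhibition of cAMP made by TSHR-expressing cells under TSH stimulation (4nM final, EC80; 2 h, 37 deg C) is quantified with a one-step lysis HTRF kit, anti-cAMP cryptate versus cAMP-d2.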
The depositor's hits bear a star; ? = inconclusive; nt = no result shown; [ ] = dose if it differs, or a comment. Unless noted, the call rests on the fitted dose curve; in most records, active means well fitted curve in the direction sought with a large enough effect; inconclusive means small, poorly fitted or top-dose-only effect, or another doubt; inactive means no such curve, though single readings can be large; an effect the other way counts as inactive or inconclusive. On the % scale 0 is the no-effect control and ±100 the full control effect.

SMILES	ELG1 DNA repair	RORg inh	Gal4-VP16 FLuc	Coupling enz	TSHR antagonist
CCOc1cc(/C=N/O)ccc1OCc1ccc(F)cc1	26%	8%	-21%	-4	3
COc1cc(C(=O)NCCOc2cccc3cccnc23)cc(OC)c1OC	8.2µM*	-14%	-14%[10 µM]	1	10
CCOC(=O)Cc1csc(NC(=O)c2ccc3ccccc3n2)n1	28%	6.3µM*	?	-1	-21
CCCCCCCCN	nt	0%	-7%	nt	nt
CCc1ccc(NC(=O)COC(=O)Cn2cnc3ccccc32)cc1	6%	nt	nt	nt	-8
Cc1nc2ccc(Br)cn2c(=O)c1Cl	-1%	-26%	2%	4	-6
C=CCn1c(CCC(O)COCCCCC)n[nH]c1=S (stereo not given)	8%	?	-7%	2	0
CCCc1nc2sc3ccccc3c(=O)c2c(=O)n1Cc1ccc(OC)cc1	23µM*	36%	-1%	5	0
Cc1[nH]n(-c2ccccc2)c(=O)c1C(=O)c1ccc(Cl)cc1	?	11µM*	6%	14	2
COc1ccc(-n2c(SCC(=O)NC3CC3)nc3ccccc3c2=O)cc1OC	?	nt	nt	nt	0
C/C(CC(=O)Nc1ccc(Cl)c(C(F)(F)F)c1)=N\NC(=O)c1ccccc1O	-11%	?	?	1	-24
CCC1CCCCN1S(=O)(=O)c1ccc(NC(=O)c2ccncc2)cc1 (stereo not given)	5.2µM*	40%	?	nt	-12
C=CC[C@@H]1C=C[C@@H](O/N=C\c2ccc(C(=O)N3[C@H](c4ccc(C)cc4)[C@@H](C)CC[C@H]3C(=O)OC)cc2)[C@@H](CO)O1	nt	-1%[10 µM]	-10%[10 µM]	0	nt
COc1cnc(-c2ccccn2)nc1Sc1cccc(Cl)c1	?	2µM*	8.9µM*	-1	-2
O=C(O)Cc1cc(I)c(Oc2cc(I)c(O)c(I)c2)c(I)c1	nt	6%	-21%	-2	nt
c1ccc(CN=C2NN=C(c3ccccc3)CS2)cc1	?	?	-76%	1	-2
Cn1c(SCc2cccc(Br)c2)nnc1-c1ccncc1	-15%	8%	5%	-1	2
O=C(Nc1ccccn1)c1ccc(C(=O)c2ccccc2)cc1	?	nt	nt	nt	-11
COc1ccc2nc(-c3ccccc3)[nH]c2c1	?	14%	?	-32*	4
CCc1ccc(C(=O)/C=C/c2cnn(C)c2C)s1	?	5.6µM*	8.9µM*	-15	-3
CCCc1nc(SCC(=O)N2CCC(C)CC2)c2c(=O)n(C)c(=O)n(C)c2n1	?	9%	1%	2	-15
CC(C)(C)NC(=O)C1CCN(C(=O)c2ccco2)CC1	2%	-35%	5%	-2	-10
Cc1ccc(C(=O)NC(=S)N2CCN(c3cc(C)ccc3C)CC2)cc1	?	1µM*	1µM*	nt	-8
CN(C)c1ccc(/C=N/n2c(-c3cccnc3)n[nH]c2=S)cc1	-2%	-34%	2%	-1	-9
CCCNC(=O)c1c(N)n(-c2ccc3c(c2)OCO3)c2nc3ccccc3nc12	14%	5%	3%	-21	8
SMILES	ELG1 DNA repair	RORg inh	Gal4-VP16 FLuc	Coupling enz	TSHR antagonist
Cn1c(=O)c2c(nc(NCc3ccccc3)n2CCCc2ccccc2)n(C)c1=O	?	6%	-7%	2	7
C/C(=N\Nc1nc(C)cc(C)n1)c1ccc(N2CCOCC2)cc1	-12%	11µM*	-5%	1	-2
CN(C)c1cc(O)c(C(=S)Nc2ccccc2)c(N(C)C)c1	14%	?	17%	-21	-6
Cc1ccc(S(=O)(=O)c2cc3c(=O)n4ccccc4nc3n(Cc3ccco3)c2=N)cc1C	-1%	?	18µM*	3	-2
Cc1cccc(NC(=O)CCc2nnc3ccc(N4CCC(C)CC4)nn23)n1	-1%	1%	2%	nt	4
O=C(NC(=S)NCC1CCCO1)c1ccccc1[N+](=O)[O-] (stereo not given)	20%	10µM*	-11%	-6	13
CC(=O)C1=C(C)NC(SCC(=O)c2ccc(C)cc2)=C(C#N)C1c1ccco1 (stereo not given)	?	?	2.8µM*	-11	-18

Source: PubChem
